Test results reported in the supplement of paper PMC4022240.
± gives the standard deviation.

T1: HaloTag-ATRX ADD domain (163-292)
T1 chain: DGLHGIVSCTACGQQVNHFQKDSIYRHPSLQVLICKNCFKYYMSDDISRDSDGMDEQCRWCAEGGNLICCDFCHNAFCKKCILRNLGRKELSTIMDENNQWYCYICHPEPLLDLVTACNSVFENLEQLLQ

B1: Unmod H2A variant R N D E E L N K L L G R V (peptide)
chain: RNDEELNKLLGRV
B2: Unmod H2B variant P D P A K S A P A P K K G (peptide)
chain: PDPAKSAPAPKKG
B3: Unmod H2A variant V T I A Q G G V L P N I Q (peptide)
chain: VTIAQGGVLPNIQ
B4: Unmod H2A variant L Q L A I R N D E E L N K (peptide)
chain: LQLAIRNDEELNK
B5: Unmod H2A variant L N K L L G K V T I A Q G (peptide)
chain: LNKLLGKVTIAQG
B6: Unmod H2A variant R N D E E L N K L L G K V (peptide)
chain: RNDEELNKLLGKV
B7: Unmod H2A variant I Q A V L L P K K T E S H (peptide)
chain: IQAVLLPKKTESH
B8: Unmod H2A variant L N K L L G G V T I A Q G (peptide)
chain: LNKLLGGVTIAQG
B9: Unmod H2B variant I S K K G F K K A V V K T (peptide)
chain: ISKKGFKKAVVKT
B10: Unmod H2B variant P K K G S K K A V T K A Q (peptide)
chain: PKKGSKKAVTKAQ
B11: Unmod H2B variant A P K K G S K K A V T K A (peptide)
chain: APKKGSKKAVTKA
B12: Unmod H2B variant P E P S K S A P A P K K G (peptide)
chain: PEPSKSAPAPKKG
B13: Unmod H2B variant P E P A K S A P A P K K G (peptide)
chain: PEPAKSAPAPKKG
B14: Unmod H2A variant G V L P N I Q A V L L P K (peptide)
chain: GVLPNIQAVLLPK
B15: Unmod H2B variant P E P T K S A P A P K K G (peptide)
chain: PEPTKSAPAPKKG
B16: Unmod H2B variant P E L A K S A P A P K K G (peptide)
chain: PELAKSAPAPKKG
B17: Unmod H2B variant P E V S S K G A T I S K K (peptide)
chain: PEVSSKGATISKK
B18: Unmod H2B variant P E P V K S A P V P K K G (peptide)
chain: PEPVKSAPVPKKG
B19: Unmod H2B variant V P K K G S K K A I N K A (peptide)
chain: VPKKGSKKAINKA
B20: Unmod H2A variant R N D E E L N K L L G G V (peptide)
chain: RNDEELNKLLGGV

Target: T1, HaloTag-ATRX ADD domain (163-292)
Assay: peptide microarray binding signal (635 nm), min-max normalized on array (fraction of array maximum); higher = stronger binding
Details: peptide region: Unmod H2A variant; binder concentration: 50 nM
In short: (§1)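 An Axon GenePix 4000B scanned the arrays at 635 nm for signal and at 532 nm to catch misprints. Those arrays held histone 13-mer peptide–cellulose conjugates printed in triplicate on nitrocellulose with a Cy3 tracer, blocked overnight at 4°C and probed for 1 h at 4°C with biotin-labelled HaloTag reader fusions (10 nM to 1 μM) plus streptavidin-Alexa Fluor 647 or with rabbit histone antibodies (1:10,000 to 1:2,000) plus anti-rabbit Alexa 647. Each binding signal is a triplicate-spot mean intensity, scaled min-max within its library.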

Binder	peptide microarray binding signal
B1	0.0189 ± 0.0014
B3	0.0238 ± 0.001
B4	0.0213 ± 0.0039
B5	0.0216 ± 0.0016
B6	0.0192 ± 0.00022
B7	0.0353 ± 0.0028
B8	0.027 ± 0.0084
B14	0.0417 ± 0.0058
B20	0.0156 ± 0.00038

Same assay, conditions: peptide region: Unmod H2A variant; binder concentration: 500 nM

Binder	peptide microarray binding signal
B1	0.00157 ± 0.00011
B3	0.0447 ± 0.00046
B4	0.0279 ± 0.0038
B5	0.028 ± 0.0031
B6	0.024 ± 0.0011
B7	0.0333 ± 0.018
B8	0.0141 ± 0.0028
B14	0.0254 ± 0.026
B20	0.0164 ± 0.00093

The binders below were run against HaloTag-ING2 PHD (mouse Ing2 200-280) in the same assay as above. Details: peptide region: Unmod H2A variant; binder concentration: 10 nM.
In short: as §1

Binder	peptide microarray binding signal
B1	0.00269 ± 9.9e-05
B3	0.0169 ± 0.00042
B4	0.005968 ± 4.9e-05
B5	0.006087 ± 5.8e-05
B6	0.00513 ± 0.00017
B7	0.0199 ± 0.00099
B8	0.00615 ± 0.00035
B14	0.0142 ± 0.0058
B20	0.00412 ± 5.7e-05

Same assay, conditions: peptide region: Unmod H2A variant; binder concentration: 100 nM

Binder	peptide microarray binding signal
B1	0.0085 ± 0.00045
B3	0.0193 ± 0.0019
B4	0.03182 ± 0.00024
B5	0.032 ± 0.015
B6	0.00907 ± 0.002
B7	0.0828 ± 0.029
B8	0.0259 ± 0.0025
B14	0.0437 ± 0.0091
B20	0.00397 ± 0.0011

What follows are binders tested against anti-H3K4me3 antibody ab8580 in the same assay as above. Details: peptide region: Unmod H2A variant; binder concentration: 1:2,000 dilution.
In short: as §1

Binder	peptide microarray binding signal
B1	0.000189 ± 4.1e-06
B3	0.00821 ± 0.007
B4	0.0182 ± 0.0049
B5	0.00715 ± 0.00038
B6	0.00181 ± 0.00069
B7	0.00283 ± 0.0019
B8	0.00748 ± 0.0012
B14	0.000944 ± 0.00025
B20	0.0091 ± 0.00022

Same assay, conditions: peptide region: Unmod H2A variant; binder concentration: 1:10,000 dilution

Binder	peptide microarray binding signal
B1	0.0016 ± 9.6e-05
B3	0.00451 ± 0.0005
B4	0.00422 ± 0.00051
B5	0.00171 ± 3.3e-05
B6	0.00217 ± 3.9e-05
B7	0.00371 ± 0.00028
B8	0.00177 ± 0.0002
B14	0.0081 ± 0.0012
B20	0.00171 ± 3.3e-05

What follows are binders tested against anti-H3K9me3 antibody ab8898 in the same assay as above. Details: peptide region: Unmod H2A variant; binder concentration: 1:2,000 dilution.
In short: as §1

Binder	peptide microarray binding signal
B1	0.000604 ± 2e-05
B3	0.00338 ± 0.00037
B4	0.00439 ± 0.00042
B5	0.00115 ± 4.6e-05
B6	0.00159 ± 3.2e-05
B7	0.00285 ± 0.00015
B8	0.0011 ± 4.3e-05
B14	0.00384 ± 0.00031
B20	0.0018 ± 0.00014

Same assay, conditions: peptide region: Unmod H2A variant; binder concentration: 1:10,000 dilution

Binder	peptide microarray binding signal
B1	0.00173 ± 3.3e-05
B3	0.00306
B4	0.00588 ± 0.00021
B5	0.001614 ± 1.6e-05
B6	0.001787 ± 1.7e-05
B7	0.0045 ± 0.00048
B8	0.00138 ± 3.6e-05
B14	0.0113 ± 0.0018
B20	0.00259 ± 6.1e-05

Target: T1, HaloTag-ATRX ADD domain (163-292)
Assay: as above
Details: peptide region: Unmod H2B variant; binder concentration: 50 nM
In short: as §1

Binder	peptide microarray binding signal
B2	0.0068 ± 0.00035
B9	0.00683 ± 0.00024
B10	0.00561 ± 0.00027
B11	0.00705 ± 0.00011
B12	0.00618 ± 0.00016
B13	0.00404 ± 8.4e-05
B15	0.006019 ± 5.5e-05
B16	0.00618 ± 0.00062
B17	0.0052 ± 0.00018
B18	0.007868 ± 4.2e-05
B19	0.00639 ± 0.00069

Same assay, conditions: peptide region: Unmod H2B variant; binder concentration: 500 nM

Binder	peptide microarray binding signal
B2	0.00538 ± 0.00012
B9	0.0118 ± 0.00025
B10	0.008048 ± 4.3e-05
B11	0.00729 ± 0.00014
B12	0.0115 ± 0.0012
B13	0.00971 ± 0.00016
B15	0.0126 ± 0.00066
B16	0.0121 ± 0.001
B17	0.00605 ± 0.00026
B18	0.0166 ± 0.00043
B19	0.0081 ± 0.00015

What follows are binders tested against HaloTag-ING2 PHD (mouse Ing2 200-280) in the same assay as above. Details: peptide region: Unmod H2B variant; binder concentration: 10 nM.
In short: as §1

Binder	peptide microarray binding signal
B2	0.00358 ± 0.00019
B9	0.00227 ± 7.3e-05
B10	0.00275 ± 0.00016
B11	0.00185 ± 1.9e-05
B12	0.00406 ± 0.00015
B13	0.00346 ± 6.5e-05
B15	0.0173 ± 0.011
B16	0.0037 ± 8.6e-05
B17	0.003103 ± 3e-05
B18	0.00889 ± 0.00055
B19	0.00263 ± 3.9e-05

Same assay, conditions: peptide region: Unmod H2B variant; binder concentration: 100 nM

Binder	peptide microarray binding signal
B2	0.004039 ± 3.4e-05
B9	0.00602 ± 0.00021
B10	0.00354 ± 0.00011
B11	0.00446 ± 0.00013
B12	0.0137 ± 0.0011
B13	0.00369 ± 5.6e-05
B15	0.0103 ± 0.0017
B16	0.0085 ± 0.0029
B17	0.00468 ± 0.00025
B18	0.0274 ± 0.0037
B19	0.0056 ± 0.00078

The binders below were run against anti-H3K4me3 antibody ab8580 in the same assay as above. Details: peptide region: Unmod H2B variant; binder concentration: 1:2,000 dilution.
In short: as §1

Binder	peptide microarray binding signal
B2	0.000868 ± 7.8e-05
B9	0.00051 ± 8.6e-06
B10	0.000378 ± 7.7e-06
B11	0.000529 ± 1.4e-05
B12	0.000963 ± 6.3e-05
B13	0.000359 ± 3.7e-06
B15	0.001 ± 0.0001
B16	0.0013 ± 0.00034
B17	0.00051 ± 1.5e-05
B18	0.00279 ± 0.00019
B19	0.000529 ± 4.2e-05

Same assay, conditions: peptide region: Unmod H2B variant; binder concentration: 1:10,000 dilution

Binder	peptide microarray binding signal
B2	0.00097 ± 9.9e-06
B9	0.000685 ± 7.2e-06
B10	0.000628 ± 6.7e-06
B11	0.000571 ± 1.1e-05
B12	0.00126 ± 9.4e-05
B13	0.00097 ± 2e-05
B15	0.00205 ± 0.00015
B16	0.0028 ± 0.00029
B17	0.000742 ± 1.3e-05
B18	0.00251 ± 0.00026
B19	0.000856 ± 8.9e-06

Each binder was assayed against anti-H3K9me3 antibody ab8898 in the same assay as above. Details: peptide region: Unmod H2B variant; binder concentration: 1:2,000 dilution.
In short: as §1

Binder	peptide microarray binding signal
B2	0.000453
B9	0.000257 ± 2.7e-06
B10	0.000196 ± 2.1e-06
B11	0.000211 ± 2.2e-06
B12	0.000453 ± 7.5e-06
B13	0.000408
B15	0.000649 ± 1.2e-05
B16	0.000951 ± 7.1e-05
B17	0.000362 ± 1.3e-05
B18	0.000997 ± 6.3e-05
B19	0.000196 ± 2.1e-06

Same assay, conditions: peptide region: Unmod H2B variant; binder concentration: 1:10,000 dilution

Binder	peptide microarray binding signal
B2	0.00075 ± 7.9e-06
B9	0.000461
B10	0.000577 ± 6.2e-06
B11	0.000461
B12	0.000923 ± 9.6e-06
B13	0.000346 ± 3.8e-06
B15	0.00115 ± 2e-05
B16	0.00133 ± 8.2e-05
B17	0.000634
B18	0.00144 ± 5.1e-05
B19	0.000461 ± 8.7e-06
